Source: PubChem (several laboratories)
FBA Mtb inh – inhibitors of M. tuberculosis fructose-bisphosphate aldolase; P9WQA3; purified M. tuberculosis FBA, fluorescence read-out; inhibition, % at 1 µM; actives 2.3% (n = 360,000); AID 588726; in the data active = inhibition above about 27%;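 also: 0% = vehicle and 100% = reference inhibitor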
GDH-TPI counter – GDH-TPI coupled enzyme inhibition counter-screen; GDH-TPI coupled enzyme counterscreen, NADH absorbance; inhibition, % at 4.8 µM; actives 1.2% (n = 360,000); AID 588335; in the data active = inhibition above about 30%;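 also: 0% = DMSO wells and 100% = wells lacking the enzyme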
Rv3671c inh – inhibitors of M. tuberculosis serine protease Rv3671c | P9WHR9 | actives 0.048% (n = 320,000) | inhibition, % at 5.96 µM; in the data active = inhibition above about 38%;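 also: extracellular domain of Rv3671c used as enzyme; 0% = enzyme with DMSO and 100% = no enzyme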
Target sequence (P9WHR9 whole entry, looked up, the tested form may be a part): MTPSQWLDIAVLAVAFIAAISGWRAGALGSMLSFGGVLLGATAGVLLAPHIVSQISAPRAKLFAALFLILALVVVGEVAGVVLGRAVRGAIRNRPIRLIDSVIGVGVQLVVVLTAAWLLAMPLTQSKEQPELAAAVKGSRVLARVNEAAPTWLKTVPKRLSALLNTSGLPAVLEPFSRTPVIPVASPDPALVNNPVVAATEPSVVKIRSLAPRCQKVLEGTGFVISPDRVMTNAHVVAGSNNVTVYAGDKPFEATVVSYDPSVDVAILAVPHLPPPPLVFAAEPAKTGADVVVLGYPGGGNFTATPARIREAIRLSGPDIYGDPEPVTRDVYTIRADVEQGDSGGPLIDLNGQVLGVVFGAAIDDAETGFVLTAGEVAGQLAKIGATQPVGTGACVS
BioA inh – inhibitors of Mycobacterium tuberculosis BioA enzyme | AID 602481 | inhibition, % at 9.99 µM | purified M. tuberculosis BioA enzyme, plate reader | actives 0.096% (n = 360,000); in the data active = inhibition above about 40%
FadD28 binding – inhibitors of Mycobacterium tuberculosis FadD28 bisubstrate binding | FadD28 bisubstrate probe binding, fluorescence polarization | inhibition, % at 12.5 µM | AID 588549 | actives 0.22% (n = 360,000); in the data active = inhibition above about 8.5%, passing the limit was not always enough
Starred values were filed as active, the others as inactive; x = no result given; + = active, no number. Rows were chosen to be rich in hits. Some 3% of all compounds tested hit in one or more screens of this group.

SMILES	FBA Mtb inh	GDH-TPI counter	Rv3671c inh	BioA inh	FadD28 binding
COc1ccc(-c2cc3nc4n(c(=O)c3s2)CCC4)cc1	+	13.4	-0.8	-0.9	-0.9
C[C@H](O)C#Cc1ccc2c(c1)O[C@@H](CN(C)C(=O)c1ccccc1)[C@H](C)CN([C@H](C)CO)S2(=O)=O	x	x	x	-0.1	x
O=C(O)c1ccc(NS(=O)(=O)/C=C/c2ccccc2)cc1	0.5	6.5	-2.0	-2.1	-1.8
CO[C@H]1CN(C)C(=O)c2cc(NC(=O)Nc3ccccc3)ccc2OC[C@H](C)N(C(=O)Nc2c(C)noc2C)C[C@@H]1C	x	x	x	-2.7	x
Cc1ccc(C(=O)N/N=C/c2ccc3c(c2)OCO3)o1	1.2	40.5*	4.1	x	-2.8
CCNC(=O)[C@@H]1[C@@H](CO)[C@@H]2Cn3c(ccc(C4=CCCC4)c3=O)[C@@H]2N1CC1CC1	x	x	x	-1.2	x
O=C(NCC(F)(F)F)[C@@H]1[C@@H](CO)[C@@H]2Cn3c(cccc3=O)[C@H]1N2CC1CCCCC1	x	x	x	-0.1	x
COC(=O)c1ccc(N/C=C/C(=O)c2ccc(OC)c(OC)c2)cc1	6.5	0.7	2.2	-0.8	0.5
CC(=O)c1ccc(N2CCN(c3ccc(S(=O)(=O)NCCCN(C)C)cc3[N+](=O)[O-])CC2)cc1	-4.3	57.4*	10.3	x	1.6
O=C(O)CC1S/C(=N/N=C/C=C/c2ccccc2)NC1=O (stereo unspecified)	-2.4	50.4*	1.9	0.6	1.2
CO[C@H]1CN(C)C(=O)c2cc(NC(=O)NC3CCCCC3)ccc2OC[C@@H](C)N(C(C)=O)C[C@@H]1C	x	x	x	0.4	x
CCCCc1cc(=O)oc2cc(O)ccc12	+	5.4	-0.8	x	-2.6
CN(C)c1ccc(C(=O)Nc2ccc(S(=O)(=O)Nc3nccs3)cc2)cc1	3.8	38.0*	-46.2	-2.6	-2.6
Cc1c2c(nc3c(C(=O)NC4CC4)cnn13)CCCC2	0.9	0.6	1.4	2.4	0.2
CC1CCCCN1Cc1c(O)ccc2c(=O)c(-c3nc4ccccc4s3)coc12 (stereo unspecified)	-0.4	17.3	5.2	-1.2	-2.4
COc1ccc(C(=O)COC(=O)c2cc3ccccc3oc2=O)c(OC)c1	6.2	6.3	-0.5	x	-2.1
Cc1ccc(/C=C/C(=O)Nc2cc(S(N)(=O)=O)ccc2O)cc1	-0.2	18.0	-9.1	x	-1.2
O=C1CCCC2=C1C(c1cccnc1)Nc1ccccc1N2 (stereo unspecified)	-13.5	30.8*	-0.7	-0.4	-2.0
Cc1ccccc1NCC(=O)N/N=C/c1c(C)c(C(=O)c2ccc(Cl)cc2)n2ccccc12	-4.5	31.7*	-1.1	x	-1.7
COc1ccc(CNc2nc3nc(C)c(Cl)c(C)n3n2)cc1	4.3	6.1	6.3	-2.0	0.2
Cc1nc2c(sc(=S)n2Cc2ccco2)c(=O)n1CC(=O)Nc1cc(F)ccc1F	-2.2	14.8	-42.9	-0.6	0.5
c1cncc(Nc2c3ccccc3nc3ccccc23)c1	40.2*	9.5	6.5	-1.4	-2.1
Cc1ccc(S(=O)(=O)NCC[C@H]2CC[C@H](NC(=O)CCN3CCCCC3)[C@@H](CO)O2)cc1	x	x	x	0.2	x
COc1ccc(S(=O)(=O)N(C)C[C@H]2Oc3ccc(NC(=O)CCCCCC(=O)Nc4ccccc4N)cc3CC(=O)N([C@@H](C)CO)C[C@H]2C)cc1	x	x	x	-1.1	x
CC(NC(=O)c1ccc(OC2CCN(C(=O)c3cccnc3)CC2)cc1)C1CC1 (stereo unspecified)	1.7	-4.5	-7.7	0.6	-2.2
SMILES	FBA Mtb inh	GDH-TPI counter	Rv3671c inh	BioA inh	FadD28 binding
Cc1nnc(SCC(=O)N/N=C/c2cc(Cl)c(O)c(Cl)c2)s1	-4.5	34.7*	-9.3	0.8	1.5
CCOC(=O)Nc1nc(-c2ccc(F)cc2F)cs1	-4.2	-2.6	-6.8	x	-2.8
O=C(O)c1ccc(N/N=C/c2ccc(-c3ccc(Br)cc3)o2)cc1	10.8	19.2	14.2	0.8	3.1
c1ccc(-c2ccnc3ncnn23)nc1	3.1	6.0	-5.6	x	-3.7
O=c1oc2c(CN3CCOCC3)c(O)ccc2c2c1CCCC2	+	28.6	1.8	x	-0.3
COC(=O)c1c2[n+](cc3cc(OC)c(OC)cc13)CCc1cc(OC)c(OC)cc1-2	-0.1	43.4*	10.3	x	-0.3
C/C(=N\Nc1ccc(Cl)c(C(=O)O)c1)c1cccc([N+](=O)[O-])c1	-5.3	41.6*	-8.4	2.0	2.2
COC(=O)COc1c(/C=C\c2nc(O)c([N+](=O)[O-])c(=O)[nH]2)cccc1OC	-3.1	32.2*	-4.6	-2.5	-0.9
Cc1noc(C)c1C(=O)Nc1nnc(-c2ccccc2)s1	6.9	34.7*	-10.9	x	-1.7
CCOC(=O)c1cccc(C(=O)OCC)n1	-5.9	1.5	-0.2	-2.1	-0.6
COc1ccc(OC)c(/C=N/NC(=O)c2cc3c(OC)cccc3[nH]2)c1	5.7	60.5*	-23.6	x	-1.5
O=C1N/C(=N\N=C\c2ccccn2)SC1Cc1cccc(SC(F)F)c1 (stereo unspecified)	0.3	47.0*	-2.6	-1.7	-2.2
COc1ccc(/C(O)=C2/C(=O)C(=O)N(Cc3cccnc3)C2c2ccncc2)cc1F (stereo unspecified)	0.0	17.7	3.6	5.2	-2.6
C[C@@H]1CCCCO[C@H](CN(C)Cc2ccncc2)[C@H](C)CN([C@H](C)CO)C(=O)c2cc(NS(=O)(=O)c3cn(C)cn3)ccc2O1	x	x	x	-0.3	x
CCOc1cc(/C=N/NC(=O)c2ccc(N(C)S(=O)(=O)c3ccccc3)cc2)ccc1OC	0.6	41.8*	-60.2	0.1	-3.9
COc1ccc(/C(C)=N/NC(=O)c2ccc(N(C)C)cc2)cc1	-0.4	35.5*	0.5	2.7	-2.6
O=C(CSc1nc2ccccc2o1)N/N=C/c1ccc(O)c(O)c1	2.9	54.4*	3.2	1.4	-1.6
Cc1ccc(NC(=O)CN2C(=O)S/C(=C\c3cc(C)n(-c4cccc(C(=O)O)c4)c3C)C2=O)cc1	-4.8	14.4	-16.8	x	43.3*
C[C@@H]1CN([C@H](C)CO)S(=O)(=O)c2ccc(/C=C/c3ccccc3)cc2O[C@H]1CN(C)C(=O)c1ccncc1	x	x	x	1.3	x
COc1ccc(CN(C)C[C@H]2Oc3ccc(NC(=O)CCN4CCOCC4)cc3C(=O)N([C@@H](C)CO)C[C@@H]2C)cc1	x	x	x	0.5	x
COc1ccc2sc(-c3ccc(S(C)(=O)=O)cc3)c(C(=O)NCCc3c[nH]c4ccccc34)c2c1	8.8	8.5	-6.0	2.4	-2.7
CSc1nnc(-c2cc3c(s2)-c2ccccc2CC3)o1	+	16.8	-5.9	x	-2.8
CCOC(=O)c1cc2c(=O)n3ccccc3nc2n(CCOC)c1=NC(=O)c1ccncc1	185.9*	9.9	-12.3	1.0	-0.2
Cc1cc(N(C)Cc2ccccc2)nc2cc(O)ccc12	+	8.9	0.5	3.5	-1.9
C[C@@H]1CN([C@H](C)CO)C(=O)c2cc(NC(=O)NC3CCCCC3)ccc2O[C@@H](C)CCCCO[C@@H]1CN(C)S(=O)(=O)c1cccs1	x	x	x	-1.9	x
COc1ccc(NC(=O)Nc2ccc3c(c2)[C@@H]2C[C@@H](CC(=O)NCC4CC4)O[C@H](CO)[C@@H]2O3)cc1	x	x	x	0.2	x
C[C@@H]1CN([C@@H](C)CO)C(=O)CCCn2nncc2CO[C@H]1CN(C)Cc1ccc(C(=O)Nc2ccccc2N)cc1	x	x	x	0.7	x
CCCc1cc(=O)oc2c(C)c(OCC(=O)NCCCN3CCOCC3)ccc12	20.4	19.9	-6.8	-1.4	0.3
COc1cccc(/C=N/Nc2ncnc3scc(-c4ccccc4)c23)c1O	4.7	32.3*	6.8	x	-0.3
S=c1nc(-c2ccccc2)n(CCN2CCOCC2)c2c1CCCC2	4.4	50.6*	0.2	-1.1	-0.3
